# High-throughput results (PubChem)
# Sampled rows, rich in hits. Any-hit rate of the full collection: about 4.2%.
# GDH-TPI inh = counter-screen for M. tuberculosis FBA inhibitors: GDH-TPI coupled enzymes. 360,000 tested, 1.2% active. AID 588335. inhibition, % at 4.8 µM. GDH-TPI coupled enzyme counterscreen, NADH absorbance; in the data active = inhibition above about 30%;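 also: 0% = DMSO wells and 100% = wells lacking the enzyme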
# PrPC surface inh = inhibitors of human cell surface prion protein PrPC | P04156 | TR-FRET read-out | 370,000 tested, 0.43% active | inhibition, % at 13.8 µM; in the data active = inhibition above about 24%; also: 0% = median of the test wells and 100% = reference compound wells
# BJeLR viability = kills HRASV12-expressing BJeLR cells; BJeLR (HRASV12) viability, CellTiter-Glo ATP luminescence, 48 h; inhibition, % (test concentration not listed); 300,000 tested, 0.17% active; AID 1554; in the data active = inhibition above about 50%
# Mtb FBA inh = inhibitors of M. tuberculosis fructose-bisphosphate aldolase; P9WQA3; 360,000 tested, 2.3% active; inhibition, % at 1 µM; purified M. tuberculosis FBA, fluorescence read-out; in the data active = inhibition above about 27%;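 also: 0% = vehicle and 100% = reference inhibitor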
# Target sequence (P9WQA3 whole entry, looked up): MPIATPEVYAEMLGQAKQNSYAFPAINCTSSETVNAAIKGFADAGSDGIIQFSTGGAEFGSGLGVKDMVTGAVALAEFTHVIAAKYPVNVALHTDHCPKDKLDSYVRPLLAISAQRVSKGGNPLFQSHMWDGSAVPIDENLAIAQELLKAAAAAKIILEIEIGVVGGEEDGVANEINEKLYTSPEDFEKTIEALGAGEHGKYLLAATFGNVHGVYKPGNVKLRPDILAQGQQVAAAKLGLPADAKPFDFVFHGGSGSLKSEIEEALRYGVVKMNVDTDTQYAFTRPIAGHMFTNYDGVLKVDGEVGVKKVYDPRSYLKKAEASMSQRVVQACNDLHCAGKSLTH
# RecA splice inh = blocks M. tuberculosis RecA intein splicing; P9WHJ3; cell-free RecA intein splicing, fluorescence; inhibition, % (concentration not given with the values); 290,000 tested, 0.75% active; AID 2221; in the data active = inhibition above about 30%;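 also: 0% = vehicle wells and 100% = reference inhibitor control wells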
# The depositor's hits bear a star; i = inactive; / = no result given; + = active, no number.
SMILES,GDH-TPI inh,PrPC surface inh,BJeLR viability,Mtb FBA inh,RecA splice inh
COC(=O)[C@]12C[C@H](CC(=O)N3CCSCC3)C(=O)N(Cc3ccco3)C1=C[C@H](C(C)(C)C)O[C@@H]2C,/,3,/,/,/
Cn1c(=O)c(N=O)c(N)n(Cc2ccccc2)c1=S,32*,-8,-8,-1,11
COCCCn1c(N)c(C(=O)Nc2ccccc2)c2nc3ccccc3nc21,-1,2,1,4,1
COc1ccccc1[C@@H]1C(c2cccc(C)c2)=NN(c2ccc(Br)cc2)[C@H]1C(=O)N1CCOC1=O,9,-3,/,15,/
COc1ccc(CN2C(=O)CCCC2(C)c2nnnn2-c2c(C)cccc2C)cc1OC (centres undefined),/,3,/,/,/
c1ccc2c(c1)nc(Nc1ccc(N3CCCCC3)cc1)c1nncn12,44*,-4,-4,2,-6
Cc1cc(O)cc(=O)n1-c1cccc(Br)c1,/,8,/,/,/
CC1=C(C(=O)N2CCOCC2)C(c2ccccc2F)NC(=O)N1 (centres undefined),-2,5,-2,2,-1
COC(=O)C[C@@H]1CC[C@H]2[C@@H](COc3ccc(NC(=O)Nc4ccc(C)cc4)cc3C(=O)N2C)O1,/,7,/,/,/
C[C@@H]1CN([C@@H](C)CO)C(=O)CCCn2cc(nn2)CO[C@H]1CN(C)C(=O)Nc1cccc(F)c1,/,-2,/,/,/
O=C1C=C(O)c2cccc3cccc1c23,31*,11,-2,-2,-5
O=Cc1ccc(/C=C2\c3ccccc3C(=O)N2c2ccccc2)o1,/,-9,/,/,/
COc1ccc(NC(=O)C2Cc3c(-c4ccc(NC(C)=O)cc4)ccnc3O2)cc1OC (centres undefined),3,0,/,4,/
CCC(=O)N(c1ccccc1)C1CCN(C(=O)C(Cc2ccccc2)NC(C)=O)CC1 (centres undefined),/,-6,/,/,/
COCCCNC(=O)C[C@H]1C[C@@]2(C(=O)OC)C(=C[C@H](C3CCCC3)O[C@@H]2C)N(CCc2ccc(OC)c(OC)c2)C1=O,/,-1,/,/,/
CC1CC(=Cc2ccc(N)cc2)C(=O)O1 (centres undefined),35*,-6,/,-1,/
O=C(NCCc1c[nH]c2ccccc12)OCc1cn(Cc2cccc(F)c2)nn1,/,22,/,/,/
Cc1[nH]nc2c1C(c1ccc(-c3ccccc3C#N)o1)C(C#N)=C(N)O2 (centres undefined),4,/,-2,-1,65*
CC(=O)N1CCc2c(sc(NC(=O)C3CC3)c2-c2nc3ccccc3s2)C1,-3,-3,5,4,30*
COc1ccc(-n2nnc3c(SC(C(C)=O)C(=O)N(C)C)ncnc32)cc1 (centres undefined),32*,-14,-2,-2,25
Cn1c(/C(C#N)=C/c2ccc(-c3ccc(S(N)(=O)=O)cc3)o2)nc2ccccc21,40*,4,/,-5,/
CCOC(=O)c1cccc(NC(=O)CCc2nnc3ccc(N4CCCCC4)nn23)c1,11,2,4,+,-4
COC1=CC2(O)CCCC2=CC1=O (centres undefined),0,3,1,150*,3
O=[N+]([O-])c1ccc(O)c(/C=N/Nc2ccc(Cl)nn2)c1,33*,-6,26,-1,/
CCN(CC)CCNC(=O)CSc1c2c(nc3cc(Cl)ccc13)CCCC2,14,9,3,-2,35*
SMILES,GDH-TPI inh,PrPC surface inh,BJeLR viability,Mtb FBA inh,RecA splice inh
Cc1ccc(S(=O)(=O)/N=C2/NC(=O)/C(=C/c3ccccc3)S2)cc1,34*,9,6,-1,/
Cc1ccccc1NC(=O)OC1CCC12CCCCC2 (centres undefined),/,-6,/,/,/
CC1=C2NC(N)=[N+](Cc3ccc4c(c3)OCO4)CC2n2c(=O)n(-c3ccccc3)c(=O)n2C1 (centres undefined),/,-2,/,/,/
Cc1cc[n+](-c2[nH]c(=O)sc2/C=N/N=C(\[O-])c2ccncc2)cc1C,35*,-15,-5,-4,-4
CCOC(=O)/C(C#N)=C1\C=CN(C)C(C)=N1,42*,1,-15,0,0
CC[C@H]1OC(=O)[C@H](C)[C@@H](O[C@H]2C[C@@](C)(OC)[C@@H](O)[C@H](C)O2)C(C)[C@@H](O[C@@H]2O[C@H](C)C[C@H](N(C)C)[C@H]2O)[C@](C)(O)C[C@@H](C)CN(C)[C@H](C)[C@@H](O)[C@]1(C)O (some centres undefined),/,-6,/,/,/
COc1ccc(-c2nc(=S)c3c(n2CCN2CCOCC2)CC(C)(C)OC3)cc1,38*,17,-3,-1,2
Cc1cc(C(=O)OCC(=O)N2CC(=O)Nc3ccccc32)no1,0,0,-6,1,3
O=C(N[C@H](C(=O)N1CCC[C@H]1C(=O)NCc1ccccc1)c1ccccc1)c1ccc(Cl)cc1Cl,/,-7,/,/,/
OCCCNc1cc(-c2ccnc(Nc3cccc(Cl)c3)n2)ccn1,8,42*,25,5,-2
Cn1c(=O)c2[nH]c(NN=Cc3cccc(Br)c3)nc2n(C)c1=O,37*,-15,/,-3,/
O=S(=O)(c1ccc(F)cc1)c1snnc1-c1ccccc1,-3,-4,61*,1,69*
O=C(Nc1ccccc1)C1CCCN1/C=C/C(=O)C(F)(F)F (centres undefined),44*,1,-13,2,-1
CC(C)[C@H](NC(=O)CC1CCCC1)C(=O)N1CCC[C@H]1C(=O)NCCc1ccccc1Cl,/,-3,/,/,/
Fc1cccc(/C=N/Nc2ccccn2)c1,49*,-2,4,-3,1
COc1ccc(CNC(=O)c2cc3cc(OC)ccc3oc2=O)cc1,1,-8,0,12,-9
CC(OC(=O)c1nccnc1N)C(=O)Nc1ccc(S(=O)(=O)N2CCCC2)cc1 (centres undefined),8,-6,-9,142*,-2
COc1ccc(COC(=O)c2cc([N+](=O)[O-])ccc2N2CCOCC2)cc1F,13,-1,55*,-3,2
CCNC(=S)N=Nc1c(O)[nH]c2ccc([N+](=O)[O-])cc12,30,-11,-4,-5,45*
COc1ccc2cc3cc(C(=O)N4CCN(c5ccccn5)CC4)oc3nc2c1,42*,-4,0,2,0
COc1cc(C(=O)NN=Cc2ccc(N(CCCl)CCCl)cc2)cc(OC)c1OC,61*,5,/,9,/
O=S(=O)(O)c1cc2oc(-c3ccccc3)nc2c2ccccc12,19,-3,-1,+,-1
CCCOc1ccccc1/C=C1\SC(N2CCCCC2)=NC1=O,15,1,16,2,0
Cc1ccc2c(c1)c1nnc(SCC(=O)Nc3ccc(N(C)C)cc3)nc1n2CC(=O)O,16,-16,13,-2,39*
CCOC(=O)[C@]12CCCCC/C=C\1N(Cc1ccc(OC)cc1)C(=O)[C@H]2CC(=O)N1CCSCC1,/,-6,/,/,/
COC(=O)c1cc(-c2ccc(C)c(C)c2)c(=O)n2c1CCC2,/,-10,/,/,/
Cc1nc2sc(C(=O)NCc3ccncc3)c(N)c2c(C)c1Cl,/,8,/,/,/
Cc1ccc(-c2nnc(-c3ccc(NC(=O)c4ccco4)cc3)o2)cc1,27,-4,-10,2,3
